# Activity calls are given as the source filed them. How the source made its calls: active means hit-call score of the fitted dose curve at least 0.9, where 1 is the maximum; inactive means score below 0.9.
# Test system: not listed separately
# Assay: ATG_GLI_CIS: Attagene CIS-FACTORIAL HepG2 Assay for human Zinc Finger Protein GLI1 (AID 2282945)
# Conditions: HepG2, Attagene cis-factorial reporter mRNA, GLI element; actives raise or lower the signal
# Outline: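 HepG2 cells transiently transfected with cis-promoter multiplexed reporter units report endogenous transcription factor activity. After 24 h chemical exposure, reporter mRNA was quantified by RT-PCR, 6-FAM labelling, HpaI digestion and capillary electrophoresis, with bidirectional fitting against DMSO.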
Structure (SMILES),outcome,AC50
C[C@]12CCC(=O)C(O)=C1CC[C@@H]1[C@@H]2CC[C@]2(C)C(=O)CC[C@@H]12,inactive,
CSc1nc(N=[N+]=[N-])nc(NC(C)C)n1,inactive,
O=[N+]([O-])O.O=[N+]([O-])O.[Cd],,9.58 µM (active)

# Biological target: Bile acid receptor (Homo sapiens) (UniProt Q96RI1)
# Assay: ATG_IR1_CIS: Attagene CIS-FACTORIAL HepG2 Assay for human Nuclear Receptor Subfamily 1 Group H Member 4 (NR1H4), IR1 submotif (AID 2282946)
# Conditions: IR1 reporter transcription, actives raise or lower the signal
# Outline: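 Readout: reporter transcript levels by RT-PCR with fluorescent capillary electrophoresis, from HepG2 cells transiently transfected with multiplexed cis-regulated reporters and dosed 24 h. Gain- or loss-of-signal fitted versus DMSO negative control.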
# Bile acid receptor (Homo sapiens), sequence (Q96RI1 whole entry, looked up): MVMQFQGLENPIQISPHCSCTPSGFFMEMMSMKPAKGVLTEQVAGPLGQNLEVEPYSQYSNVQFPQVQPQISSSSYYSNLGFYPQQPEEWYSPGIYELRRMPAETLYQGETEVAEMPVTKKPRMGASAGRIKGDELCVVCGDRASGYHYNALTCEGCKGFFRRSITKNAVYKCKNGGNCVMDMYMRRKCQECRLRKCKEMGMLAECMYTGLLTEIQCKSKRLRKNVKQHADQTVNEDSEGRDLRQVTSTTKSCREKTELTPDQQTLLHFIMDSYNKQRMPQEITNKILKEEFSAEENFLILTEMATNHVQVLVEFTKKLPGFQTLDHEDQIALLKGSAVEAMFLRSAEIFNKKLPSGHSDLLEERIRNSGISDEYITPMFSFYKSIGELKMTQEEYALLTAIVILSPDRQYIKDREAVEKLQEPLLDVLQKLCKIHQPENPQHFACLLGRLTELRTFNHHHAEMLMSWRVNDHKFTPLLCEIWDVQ
row,Structure (SMILES),outcome
1,Nc1ccc(-c2ccc(N)c(N)c2)cc1N,inactive
2,O=c1[nH]c(Cl)c(Cl)cc1Cl,inactive
3,CCC(C)c1cc(C(C)(C)C)cc(-n2nc3ccccc3n2)c1O (stereo not drawn),inactive
4,O=C(O)CCCc1ccc(N(CCCl)CCCl)cc1,inactive
5,Nc1cc(Cl)cc(Cl)c1,inactive
6,CC(Cc1ccc(C(C)(C)C)cc1)CN1C[C@@H](C)O[C@@H](C)C1 (stereo partly drawn),inactive
7,O=C(O)c1cc[c]([Hg][Cl])cc1,inactive
8,O=S(=O)(c1ccccc1)c1ccccc1,inactive
9,Clc1ccc(-c2ccccc2)cc1,inactive
10,O=P(O)(Oc1ccccc1)Oc1ccccc1,inactive
11,Cc1ccc(N(SC(F)(Cl)Cl)S(=O)(=O)N(C)C)cc1,inactive
12,CC1(C)CC(=O)CC(C)(C)N1[O],inactive
13,SCc1ccco1,inactive
14,O=[N+]([O-])c1cc(C(F)(F)F)c(Cl)c([N+](=O)[O-])c1Cl,inactive

# Test system: not listed separately
# Assay: ATG_GRE_CIS: Attagene CIS-FACTORIAL HepG2 Assay for human Glucocorticoid Response Elements (GRE) (AID 2282947)
# Conditions: HepG2 GRE cis-reporter, Attagene multiplex mRNA; actives raise or lower the signal
# Outline: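 Cells (HepG2) bearing transfected cis-promoter reporter transcription units were treated with chemical for 24 hours. Reporter mRNA was measured via RT-PCR with capillary electrophoresis, and activity was fitted in both directions relative to DMSO.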
row,Structure (SMILES),outcome
1,CCOP(O)OCC,inactive
2,CCC(C)c1cc(C(C)(C)C)cc(-n2nc3ccccc3n2)c1O (stereo not drawn),inactive
3,Nc1c(Cl)c(Cl)c(Cl)c(Cl)c1Cl,inactive
4,COC(=O)c1ccccc1S(=O)(=O)NC(=O)Nc1nc(C)cc(C)n1,inactive
5,Nc1ccccc1C(=O)OCCc1ccccc1,inactive
6,COc1ncc(F)c2nc(S(=O)(=O)Nc3c(F)cccc3F)nn12,inactive
7,BrCBr,inactive
8,O=P1(NCCCl)OCCCN1CCCl (stereo not drawn),inactive
9,CC(Cc1ccc(C(C)(C)C)cc1)CN1C[C@@H](C)O[C@@H](C)C1 (stereo partly drawn),inactive
10,O=C(O)c1cc[c]([Hg][Cl])cc1,inactive
11,Clc1ccc(-c2ccccc2)cc1,inactive
12,O=P(O)(Oc1ccccc1)Oc1ccccc1,inactive
13,CC1CCCC1.[C-]#[O+].[C-]#[O+].[C-]#[O+].[Mn],inactive
14,O=C(O)COc1ccccc1,inactive
15,[Cl][Sb]([Cl])[Cl],inactive
16,O=CNC(N1CCN(C(NC=O)C(Cl)(Cl)Cl)CC1)C(Cl)(Cl)Cl (stereo not drawn),inactive
17,C[C@]12CCC(=O)C(O)=C1CC[C@@H]1[C@@H]2CC[C@]2(C)C(=O)CC[C@@H]12,inactive

# Test system: not listed separately
# Assay: ATG_ISRE_CIS: Attagene CIS-FACTORIAL HepG2 Assay for human Interferon Regulatory Factor 1 (IRF1) binding to an Interferon-Stimulated Response Element (ISRE) (AID 2282948)
# Conditions: HepG2 ISRE cis-reporter (Attagene), mRNA transcription readout; actives raise or lower the signal
# Outline: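 Read-out: fluorescent RT-PCR products resolved by capillary electrophoresis, reporting endogenous transcription factor activity via ISRE-driven reporter mRNA in transfected HepG2 cells dosed for 24 h; gain or loss fitted relative to DMSO.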
Structure (SMILES),outcome,AC50
Nc1ccc(-c2ccc(N)c(N)c2)cc1N,inactive,
CCOP(O)OCC,inactive,
C#CC1(O)CCCCC1,inactive,
O=c1[nH]c(Cl)c(Cl)cc1Cl,inactive,
CCC(C)c1cc(C(C)(C)C)cc(-n2nc3ccccc3n2)c1O (stereo not drawn),inactive,
[CH3][Sn]([Cl])([Cl])[Cl],inactive,
Nc1c(Cl)c(Cl)c(Cl)c(Cl)c1Cl,inactive,
COC(=O)c1ccccc1S(=O)(=O)NC(=O)Nc1nc(C)cc(C)n1,inactive,
Nc1ccccc1C(=O)OCCc1ccccc1,inactive,
N#Cc1cccc(C#N)c1,inactive,
O=C(O)CCCc1ccc(N(CCCl)CCCl)cc1,inactive,
Nc1cc(Cl)cc(Cl)c1,inactive,
COc1ncc(F)c2nc(S(=O)(=O)Nc3c(F)cccc3F)nn12,inactive,
COC(C)(C)CCC[C@H](C)C/C=C/C(C)=C/C(=O)OC(C)C,inactive,
[CH3][Sn]([CH3])([Cl])[Cl],inactive,
BrCBr,inactive,
CCc1cccc(C)c1N(C(=O)CCl)[C@@H](C)COC,inactive,
O=P1(NCCCl)OCCCN1CCCl (stereo not drawn),inactive,
CC(Cc1ccc(C(C)(C)C)cc1)CN1C[C@@H](C)O[C@@H](C)C1 (stereo partly drawn),inactive,
O=C(O)c1cc[c]([Hg][Cl])cc1,inactive,

Structure (SMILES),outcome,AC50
C[N+](C)(C)CC(=O)O,inactive,
O=S(=O)(c1ccccc1)c1ccccc1,inactive,
Clc1ccc(-c2ccccc2)cc1,inactive,
CN(C)C(=O)C(c1ccccc1)c1ccccc1,inactive,
C=CCc1ccc(OC(=O)Cc2ccccc2)c(OC)c1,inactive,
O=P(O)(Oc1ccccc1)Oc1ccccc1,inactive,
CC1CCCC1.[C-]#[O+].[C-]#[O+].[C-]#[O+].[Mn],,35.2 µM (active)
O=C(O)COc1ccccc1,inactive,
[Cl][Sb]([Cl])[Cl],inactive,
CCC(=O)c1ccc(Cl)cc1,inactive,
Cc1ccc(N(SC(F)(Cl)Cl)S(=O)(=O)N(C)C)cc1,,14.7 µM (active)
CC1(C)CC(=O)CC(C)(C)N1[O],inactive,
SCc1ccco1,inactive,
O=CNC(N1CCN(C(NC=O)C(Cl)(Cl)Cl)CC1)C(Cl)(Cl)Cl (stereo not drawn),inactive,
Oc1cc(Cl)ccc1Cl,inactive,
O=[N+]([O-])c1cc(C(F)(F)F)c(Cl)c([N+](=O)[O-])c1Cl,,5.65 µM (active)
C[C@]12CCC(=O)C(O)=C1CC[C@@H]1[C@@H]2CC[C@]2(C)C(=O)CC[C@@H]12,inactive,
CSc1nc(N=[N+]=[N-])nc(NC(C)C)n1,inactive,
O=[N+]([O-])O.O=[N+]([O-])O.[Cd],,1.03 µM (active)

# Source: PubChem BioAssay (EPA / NIEHS)
